# In PubChem BioAssay (NCI):
# About 79,000 compounds went through this panel and 15% of them were active in at least one assay; those are over-represented in the sample as a whole. Values without a mark were called inactive. The source made the active and inactive calls. Cut-off read from the data, not from the text of the source: active = growth inhibition above about 70%; inactive = the rest.
# Tests used:
# [1] = NCI Yeast Anticancer Drug Screen. Data for the rad50 strain (AID 155);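 note: 0% = growth of vehicle-only cultures of the same strain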; details: S. cerevisiae rad50 strain growth inhibition, active compounds read high
# Procedure, shortened: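 Yeast carrying a defined DNA repair defect were exposed to test compounds, and growth was compared with vehicle-treated controls to give percent inhibition.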
# [2] = NCI Yeast Anticancer Drug Screen. Data for the mec2-1 strain (AID 157); details: S. cerevisiae mec2-1 strain, active compounds read high
# Procedure, shortened: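 Each compound was tested on mec2-1 yeast, a strain altered in DNA damage repair or cell cycle control. Growth inhibition is reported relative to vehicle.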
# [3] = NCI Yeast Anticancer Drug Screen. Data for the sgs1 mgt1 strain (AID 161);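 note: 0% = growth of cultures given vehicle only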; details: S. cerevisiae sgs1 mgt1 strain, active compounds read high
# Procedure, shortened: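 Genetically altered yeast, compound exposure, growth inhibition relative to vehicle.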
# [4] = NCI Yeast Anticancer Drug Screen. Data for the cln2 rad14 strain (AID 165);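 note: 0% = growth equal to vehicle treated cultures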; details: S. cerevisiae cln2 rad14 strain, active compounds read high
# Procedure, shortened: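 Test compounds were added to cln2 rad14 yeast cultures; inhibition of growth was then determined by comparison with vehicle treatment.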
# [5] = NCI Yeast Anticancer Drug Screen. Data for the bub3 strain (AID 167); details: S. cerevisiae bub3 mutant strain, active compounds read high
# Procedure, shortened: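 Compounds were applied to a genetically altered yeast strain carrying a cell-cycle control defect. Growth inhibition was scored against vehicle-treated controls.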
# [6] = NCI Yeast Anticancer Drug Screen. Data for the mlh1 rad18 strain (AID 175); details: S. cerevisiae mlh1 rad18 strain growth inhibition, active compounds read high
# Procedure, shortened: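 Inhibition values reflect reduced growth of mutant yeast versus vehicle-treated controls following compound exposure; the mutations affect DNA damage repair.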
# [7] = at 5.0 µM (retest, dose inferred, filed as 0.5)
# [8] = at 50.0 µM (retest, dose inferred, filed as 5.0)
Compound,"growth inhibition [1, 7]","growth inhibition [1, 8]",growth inhibition ([1]; at 50.0 µM),"growth inhibition [2, 7]","growth inhibition [2, 8]",growth inhibition ([2]; at 50.0 µM),"growth inhibition [3, 7]","growth inhibition [3, 8]",growth inhibition ([3]; at 50.0 µM),"growth inhibition [4, 7]","growth inhibition [4, 8]",growth inhibition ([4]; at 50.0 µM),"growth inhibition [5, 7]","growth inhibition [5, 8]",growth inhibition ([5]; at 50.0 µM),"growth inhibition [6, 7]","growth inhibition [6, 8]",growth inhibition ([6]; at 50.0 µM)
OC1CCC(COC(c2ccccc2)(c2ccccc2)c2ccccc2)O1 (configuration not stated),-8%,98% (active),98.6% (active),5%,99% (active),98.5% (active),-19%,99% (active),98% (active),5%,98% (active),98.2% (active),4%,96% (active),99% (active),0%,99% (active),98.1% (active)
CSc1c(S(C)=O)c2ccccc2n1C (configuration not stated),20%,17%,-20.6%,22%,27%,-13.2%,12%,11%,-22.2%,25%,17%,-6.4%,3%,8%,-39.5%,27%,20%,-26.4%
O=C(c1ccccc1)c1cn(/N=C\c2ccccc2)c(=O)nc1-c1ccccc1,-3%,61%,88.5% (active),-13%,96% (active),80.2% (active),2%,94% (active),90.9% (active),11%,95% (active),87.4% (active),16%,97% (active),89% (active),-1%,95% (active),84.5% (active)
NC(=O)C1CCN(N=Nc2c(-c3ccccc3)n[nH]c2-c2ccccc2)CC1,79% (active),99% (active),99.4% (active),99% (active),100% (active),99.5% (active),99% (active),100% (active),99.5% (active),99% (active),99% (active),99.3% (active),99% (active),99% (active),99.5% (active),99% (active),99% (active),99.2% (active)
CC(=O)c1ccc(Cl)c(N=Cc2cc(Br)ccc2O)c1,55%,77% (active),68.4%,35%,81% (active),70.4% (active),57%,95% (active),67.4%,34%,56%,24.4%,52%,98% (active),78.2% (active),64%,96% (active),61.5%
Cc1nn(C(=S)S)c(C)c1N=Nc1ccc(Br)cc1,14%,97% (active),99.4% (active),0%,99% (active),99.6% (active),8%,99% (active),99.2% (active),-7%,98% (active),99.4% (active),-2%,98% (active),82.2% (active),0%,99% (active),99.2% (active)
O=[N+]([O-])/C(C(Cl)=C(Cl)Cl)=C(/Sc1ccccc1)N1CCCCC1,-3%,97% (active),84.9% (active),3%,95% (active),88.5% (active),-17%,93% (active),77.6% (active),-7%,95% (active),85.2% (active),-19%,96% (active),86.1% (active),-3%,96% (active),77.9% (active)
CC[N+](CC)(CC)Cc1ccc(C[N+](CC)(CC)CC)cc1,8%,-4%,16.9%,1%,-2%,54.2%,6%,-15%,-0.8%,4%,7%,92.4% (active),5%,-4%,95.5% (active),2%,-4%,17.4%
COc1cc(O)c2c(c1)C(O)C(O)CC1OC1C(=O)/C=C/CC(C)OC2=O (configuration not stated),80% (active),98% (active),91.5% (active),59%,99% (active),93.3% (active),64%,99% (active),93.1% (active),61%,99% (active),92.2% (active),79% (active),99% (active),92% (active),81% (active),98% (active),92% (active)
COc1cc(C(c2cc3c(cc2O)OCO3)N2CCOCC2)ccc1O (configuration not stated),2%,25%,44.8%,-4%,46%,57.5%,-2%,27%,73% (active),1%,3%,47.6%,-4%,25%,42.9%,-5%,34%,50.5%
Nc1ccc(Cl)c2ccccc12,-1%,42%,84.2% (active),-4%,20%,76.8% (active),-5%,12%,71.2% (active),40%,26%,53.5%,6%,48%,57.9%,-4%,33%,74.5% (active)
COC(=O)C(=O)C(C(=O)C(=O)Nc1ccc(C)cc1C)c1nc2ccccc2[nH]c1=O (configuration not stated),21%,21%,17%,8%,8%,20.8%,-2%,-2%,39.2%,5%,5%,-57.3%,-6%,-6%,34%,7%,7%,49.8%
C=CCOc1c(CCC)cc(CN)cc1CCC,-2%,2%,4.45%,-2%,-6%,-8.2%,5%,23%,24.6%,1%,-7%,58.5%,-3%,7%,2.55%,-1%,11%,49.8%
[Cl][Sn]1([Cl])[CH2]CC[CH2][Sn]([Cl])([Cl])[CH2]CC[CH2][Sn]([Cl])([Cl])[CH2]CC[CH2][Sn]([Cl])([Cl])[CH2]CC[CH2]1,-20%,57%,54.3%,-19%,63%,83.3% (active),-3%,66%,87.5% (active),-6%,47%,69.6%,-9%,66%,70.9% (active),-2%,83% (active),94% (active)
Cc1ccc(NCCN(C)C)c2c(=O)c3c(O)cccc3sc12,95% (active),99% (active),67.3%,13%,100% (active),54.3%,30%,98% (active),60.7%,11%,99% (active),58.7%,9%,99% (active),49.5%,29%,99% (active),55.8%
CCOC(=O)C1CSC(c2c(CO)cnc(C)c2O)N1 (configuration not stated),-1%,5%,47.6%,-8%,-3%,0.75%,-3%,2%,9.55%,4%,7%,-4.1%,2%,14%,10.8%,2%,5%,18.1%
O=C1NC(=S)S/C1=C/c1ccc(/C=C2/SC(=S)NC2=O)cc1,-16%,-3%,21%,-10%,-14%,22.6%,-6%,-3%,9.45%,-19%,-22%,58.4%,-12%,-12%,7.75%,-15%,-19%,28.4%
COc1ccc(CSC(=S)Nc2ccc(Cl)c([N+](=O)[O-])c2)cc1,48%,92% (active),88.5% (active),50%,95% (active),77.1% (active),56%,99% (active),88.4% (active),43%,97% (active),9%,77% (active),99% (active),21.5%,79% (active),98% (active),94.1% (active)
CC(=O)Oc1ccc(C)cc1C(C)(C)C,-1%,0%,57.6%,1%,-4%,54.8%,-2%,-2%,59.1%,1%,-1%,28.7%,0%,-7%,59.3%,-1%,0%,74.2% (active)
